From PubChem BioAssay (NCI) come the findings set out here.

This is part of a sample that, as a whole, favours compounds with a hit. Of some 83,000 tested, about 20% had one in any assay.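 Method: cells in 96-well plates; compound added at one concentration; 48 h incubation; percent growth measured; values under 10 scored active.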 Values without a mark were called inactive. Calls of active or inactive are those of the source.

For this experiment, the system named is MDA-MB-468 breast. Briefly: NCI-60 one-dose screen, 48 h (100 = growth as untreated, 0 = no growth, -100 = all killed). The conditions noted are these: 10 µM unless noted.
As to `COC(=O)c1nc(-c2ccc(C)cc2)oc1S(=O)(=O)c1cccc(OC)c1`, the growth was 71.7%.

For the compound `O=c1ccc2cc3ccccc3cc2[nH]1`, the growth was 99%.

On to `COc1ccc(-c2nn(-c3cccc(NC(=O)Nc4cccc(C(F)(F)F)c4)c3)cc2-c2ccncc2)cc1Cl`, for which the growth was 27.5%.

Consider `c1csc(-c2cnc3nonc3n2)c1`, for which the growth is 67.5%.

Consider `C=CCn1c(C)nc2cc(Nc3nc(Nc4ccc5nc(C)n(CC=C)c5c4)c4ccccc4n3)ccc21`, for which the growth is -85% (active).

In the case of `COc1cc(C)cc(-c2c(-c3cc(N4CC(O)C4)nc(-c4cccnc4)n3)cnn2C)c1`, the growth was 80.2%.

With `CC1=C(C)C(=O)C(Nc2cccc(C(F)(F)F)c2)=C(Cl)C1=O`, the growth was -65.6% (active).

As for `C=C1CC[C@@H]2[C@](C)(COC(C)=O)[C@H](OC(C)=O)CC[C@@]2(C)[C@@H]1CC(Nc1ccc(S(=O)(=O)Nc2nc(C)cc(C)n2)cc1)C1=CCOC1=O` (stereo not given in full), the growth was 41%.

For `O=S(=O)(c1ccccc1)N1CCCc2ccccc21`, the growth was 104%.

With `CCOC(=O)c1cc(C(=O)c2cc(OC)c(OC)c(OC)c2)n2ccc(-c3cc[n+](CC(=O)c4cc(OC)c(OC)c(OC)c4)cc3)cc12`, the growth is 43.2%.

On to `O=C(NCCCN1CCCCC1)c1ccc(-c2nc3ccc4[nH]ncc4c3c3c2CCCC3)cc1`, for which the growth was 35.4%.

On to `OC(c1cc2cc(Cl)c(Cl)cc2c2cc(C(F)(F)F)ccc12)C1CCCCN1` (stereo not given), for which the growth is -92.2% (active).

In the case of `Oc1ccc(CSc2nnc(-c3ccccc3)n2-c2ccccc2)c2cccnc12`, the growth was -2.77% (active).

As for `CCC1=Cc2c(OC)cccc2OC12C=Cc1c(OC)cccc1O2` (stereo not given), the growth is 54%.

As for `N=c1nc(N)ncn1-c1ccccc1`, the growth was 113%.

Consider `CNC(=O)c1cc(Oc2ccc3nc(NC(=O)Nc4ccc(Cl)cc4)sc3c2)ccn1`, for which the growth was 55.1%.

Consider `Fc1ccc(-c2cnc3nonc3n2)c(F)c1`, for which the growth is 73.3%.

In the case of `CCCc1n(Cc2ccc3ccccc3n2)cc[n+]1Cc1ccc2ccccc2n1`, the growth was -39.9% (active).

`COc1ccc(-c2cnnc3c(-c4cccc(C(F)(F)F)c4)cnn23)cc1`: the growth is 77.6%.

Turning to `CCOC(=O)c1ccc(NC(=O)Nc2nncs2)cc1`, the growth was 12.5%.

Consider `COc1ccc2c(c1)CC[C@H](O)/C2=C/c1cc(OC)c(OC)c(OC)c1`, for which the growth is 17.6%.

On to `COc1ccc(COC(C)=O)cc1`, for which the growth was 108%.

In the case of `O=C(COc1ccc(C2SCC(=O)N2c2ccccc2)cc1)c1ccccc1` (stereo not given), the growth was 85.3%.

Regarding `Nc1c(C(=O)c2ccc(Cl)s2)sc2nc3c(cc12)CCCC3`, the growth is 69.1%.

In the case of `C#CCn1c(-c2cc(OC)c(OC)cc2Br)nc(-c2ccccc2)c1-c1ccccc1`, the growth is 5.05% (active).

Regarding `CCN(CC)Cc1cccc(C(=O)OC)c1`, the growth is 97.2%.

Take `CN(C)c1ccc(/C=C/C2=[N+](C)c3ccccc3C2(C)C)cc1`: the growth was 6.5% (active).

As for `Cc1csc(Nc2cccc(Nc3nc(C)cs3)c2)n1`, the growth is 47.6%.

Turning to `O=C(CNc1ccc(Cl)cc1)Nc1ccc(-c2nc3ccccc3s2)cc1`, the growth was -11.2% (active).

In the case of `COc1ccc(-c2cnc3ccnn3c2-c2cc(OC)c(OC)c(OC)c2)cc1`, the growth was 2.83% (active).

For `Nc1c(C(=O)O)cc(Cl)cc1[N+](=O)[O-]`, the growth is 96.2%.

Turning to `CN(C)CCC(=O)Nc1ccc(-n2cc(-c3cccc(NC(=S)Nc4cccc(-c5cn(-c6ccc(NC(=O)CCN(C)C)cc6)nn5)c4)c3)nn2)cc1`, the growth was -9.56% (active).

For the compound `N#Cc1c(NC(=O)NCc2ccccc2)sc2c1CCCCC2`, the growth was -25.9% (active).

As to `C#Cc1cccc(NC(=O)Nc2ccccc2NC(=O)CCl)c1`, the growth was -45.2% [8.25 µM] (active).

`Nc1ncc(-c2cnn(C3CCNCC3)c2)cc1-c1nc2ccccc2o1`: the growth is -29.1% (active).

In the case of `COc1ccc(-c2n/c(=C\c3c(O)[nH]c4ccc(OC)cc34)cc3c2=Nc2ccccc2-3)cc1`, the growth was -46.8% (active).

On to `CC(C)(C)c1cc(O)c(O)c(C(C)(C)C)c1`, for which the growth was 40.4%.

As to `COC(=O)c1[nH]cnc1/N=N/N(C)CCO`, the growth is 87.2%.

`O=C1OC(Oc2ccccc2)(c2ccccc2)c2ccccc21` (stereo not given): the growth is 112%.

For `CN(C)c1ccc(/C=C/C(=O)c2ccc(-n3cc(CN4CCN(c5cc6c(cc5F)c(=O)c(C(=O)O)cn6C5CC5)CC4)nn3)cc2)cc1`, the growth was 32.9%.
